The experiment in a line: LOX IMVI melanoma cell viability loss, dose response, HRAS target identification, CellTiter-Glo ATP luminescence, 8/24/48 h, dry powder (AID 720602). (In ATP-based viability assays light output follows the ATP content of the culture.)

The structures appear in SMILES notation. Entries with a potency or affinity are not part of this list. Active and inactive are the calls of the source.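 How the source made its calls: active means signal drop at all three exposure times, half-maximal concentration at most twice the top valid dose; inconclusive means exposure times give differing calls; inactive means inactive at every exposure time.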

As to `CCC(=O)N(c1ccc(OC)c(Cl)c1)C(C(=O)NCCc1ccccc1)c1cccs1` (configuration not stated), the call was inactive.

With `Cc1onc(C(=O)N2CCN(C(c3ccncc3)c3ccncc3)CC2)c1[N+](=O)[O-]`, the molecule was classed as inactive.
